D2 ag-1 – D2 dopamine receptor (human) agonism; 0.53% of 340,000 active; HEK293 T-REx D2 cells, calcium flux agonist mode; activation, % at 2 µM; AID 485358;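 active means activation over 3 SD above normal in the single-dose calcium agonist read, cut at about 30% in these data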; further: 0% is about no effect
Target sequence (P14416 whole entry, looked up): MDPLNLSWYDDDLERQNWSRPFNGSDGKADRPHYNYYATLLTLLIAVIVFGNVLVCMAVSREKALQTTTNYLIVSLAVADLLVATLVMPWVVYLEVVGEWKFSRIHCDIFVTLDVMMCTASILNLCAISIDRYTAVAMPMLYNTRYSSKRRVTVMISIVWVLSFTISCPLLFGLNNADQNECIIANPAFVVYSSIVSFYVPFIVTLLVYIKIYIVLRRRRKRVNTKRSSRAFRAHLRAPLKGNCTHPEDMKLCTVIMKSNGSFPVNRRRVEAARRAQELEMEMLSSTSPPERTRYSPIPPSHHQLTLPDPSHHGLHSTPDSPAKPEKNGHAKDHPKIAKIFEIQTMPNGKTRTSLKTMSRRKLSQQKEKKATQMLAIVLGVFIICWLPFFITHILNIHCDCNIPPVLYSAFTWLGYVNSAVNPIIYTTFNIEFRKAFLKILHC
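Agonism is scored from calcium flux in a force-coupled, inducible HEK293 cell line expressing D2, read kinetically for 180 s after compound addition against dopamine controls.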
D2 PAM-1 – positively modulates the human D2 dopamine receptor allosterically; P14416; potentiation, % at 10 µM; HEK293 T-REx D2, calcium flux, EC20 dopamine potentiation; 0.34% of 340,000 active; AID 485347;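 active means potentiation over 3 SD above the plate norm, cut at about 30% in these data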; further: 0% is about no effect
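Cells plated with tetracycline inducer and held overnight at 30 C; calcium dye loaded 30–90 min at room temperature; baseline taken, compound added and read 180 s; EC20 dopamine then added and read 180 s.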
D2 ag-2 – agonists of human D2 dopamine receptor (beta-arrestin). P14416. DiscoveRx PathHunter D2 beta-arrestin, luminescence, 90 min; 100% = 57 uM dopamine signal. activation, % (concentration not given with the values). 0.084% of 360,000 active. AID 624465; in the data active means activation above about 40%
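Agonist mode: compounds alone added to overnight-plated D2 PathHunter cells for 90 min at 37 C, with 57 uM final dopamine (EC100) defining full response. Beta-arrestin recruitment detected by chemiluminescent reagent, read after 1 h at ambient temperature.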
D2 antagonist – antagonizes the human D2 dopamine receptor; P14416; HEK293 TREx D2 cells, calcium flux, dopamine EC80; inhibition, % at 10 µM; 2% of 340,000 active; AID 485344; in the data active means inhibition above about 30%; inactive means below that, where a call was filed; further: 0% is about no effect
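Cells plated overnight at 30 C with tetracycline; no-wash calcium dye, 30–90 min RT; 10 s baseline; compound pinned; 180 s read; EC80 dopamine added; another 180 s read.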
D2 PAM-2 – human D2 receptor positive allosteric modulation; P14416; DiscoveRx D2 beta-arrestin cells, luminescence, 90 min; 100% = 57 uM dopamine signal; potentiation, % (no concentration beside the values); 0.23% of 360,000 active; in the data active means potentiation above about 50%
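PathHunter D2 cells, attached overnight at 37 deg C, received compound in DMSO plus dopamine at EC20 (50 nM final) for 90 min at 37 deg C. Beta-arrestin recruitment was read as luminescence after 1 h with detection reagent at ambient temperature.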
* = called active by the depositor. Compounds with a hit are over-represented: about 2.4% of the library has one in this group of screens.

What do the screens show for `O=C(COc1ccccc1[N+](=O)[O-])N1CCC(c2nc3ccccc3o2)CC1`?
D2 ag-1: -0.6; D2 PAM-1: -2.7

How did Cc1ccc(N(CC(=O)Nc2ccc(Br)c(C)c2)S(=O)(=O)c2cccs2)cc1 do in these assays?
D2 ag-1: 0.4; D2 PAM-1: -10.2

How did COc1cc(OC)c(NC(=O)CC(c2cccs2)N2Cc3ccccc3C2=O)cc1Cl (stereo unspecified) do in these assays?
D2 ag-1: 0.0; D2 PAM-1: 10.3

How did COCCn1c(CCC(=O)O)ccc1-c1cccs1 do in these assays?
D2 ag-1: 0.0; D2 PAM-1: 1.0; D2 ag-2: -3.9; D2 antagonist: 0.4; D2 PAM-2: 2.0

What do the screens show for `CCc1ccccc1NC(=O)c1cn(C)c(=O)c2ccccc12`?
D2 ag-1: 0.2

Results for CCCCN1C(=O)c2[nH]nc(-c3ccccc3O)c2C1c1ccc(OCc2ccccc2)cc1 (stereo unspecified) ?
D2 ag-1: -0.3; D2 PAM-1: -1.0

How did C/C(=N\NC(=O)CC#N)c1ccc(Oc2ccccc2)cc1 do in these assays?
D2 ag-1: 0.8; D2 PAM-1: 38.5*; D2 ag-2: -2.7; D2 antagonist: 4.7; D2 PAM-2: -3.3

What do the screens show for `O=C(Nc1nc2ccccc2n1CCN1CCCC1)C1CCCCC1`?
D2 ag-1: -1.1; D2 PAM-1: -20.8; D2 ag-2: -4.8; D2 antagonist: 21.9; D2 PAM-2: -37.4

What do the screens show for `COc1cc2c(C(=O)N3CCN(c4ccc(C)cc4)C(C)C3)cn(CC(C)C)c(=O)c2cc1OC` (stereo unspecified)?
D2 ag-1: 0.8; D2 PAM-1: -0.6

Results for CCCN1CNc2c(c(=O)[nH]c(=S)n2-c2ccccc2Cl)C1 ?
D2 ag-1: -0.3; D2 PAM-1: 67.6*; D2 ag-2: -4.4; D2 antagonist: 2.6; D2 PAM-2: 2.2

What do the screens show for `Cc1ccc(C(=O)N2CCCC(CCC(=O)N3CCN(c4ccccn4)CC3)C2)cc1` (stereo unspecified)?
D2 ag-1: -0.4; D2 PAM-1: 5.4; D2 ag-2: -0.9; D2 antagonist: 4.2; D2 PAM-2: -7.4

How did O=C1c2ccccc2-c2onc3ccc(NCCCn4ccnc4)c1c23 do in these assays?
D2 ag-1: 48.7*; D2 PAM-1: -9.6; D2 ag-2: 8.7; D2 antagonist: 27.6; D2 PAM-2: 66.5*

How did CCOC(=O)C1(C)C=C(Nc2ccc(O)cc2)C(=O)N1c1ccc(O)cc1 (stereo unspecified) do in these assays?
D2 ag-1: -0.8; D2 PAM-1: -1.3; D2 ag-2: inconclusive; D2 antagonist: -3.5; D2 PAM-2: 104.2*

Results for C/C(=N\NC(=O)c1ccccn1)c1ccc(C(=O)O)s1 ?
D2 ag-1: -1.4; D2 PAM-1: -7.2; D2 antagonist: 59.3*

What do the screens show for `CCOC(=O)N1CCc2c(sc3c2c(=O)n(-c2ccc(F)cc2)c(=O)n3CC(=O)c2ccccc2)C1`?
D2 ag-1: -0.8; D2 PAM-1: 2.6

Results for COc1ccc(CN2C(=O)C(NC(=O)c3ccccc3C)(C(F)(F)F)N=C2c2ccccc2)cc1 (stereo unspecified) ?
D2 ag-1: 0.0; D2 PAM-1: -1.6

Results for CCCCN=C(C)C1=C(O)CSC1=O ?
D2 ag-1: -0.1; D2 PAM-1: 5.3; D2 ag-2: 0.3; D2 antagonist: -2.2; D2 PAM-2: -0.6

What do the screens show for `Cc1nc2sc(C(c3ccccc3)N3CCN(C)CC3)c(O)n2n1` (stereo unspecified)?
D2 ag-1: -1.3; D2 PAM-1: 0.5; D2 ag-2: -0.5; D2 antagonist: 46.7*; D2 PAM-2: -5.3

How did Cc1ccc(-c2cn3c(n2)sc2cc(C(=O)N4CCCCC4)ccc23)cc1 do in these assays?
D2 ag-1: 1.5; D2 PAM-1: -1.9

How did O=c1[nH]c2ccccc2cc1CN(CC1CCCO1)S(=O)(=O)c1ccccc1 (stereo unspecified) do in these assays?
D2 ag-1: 0.2; D2 PAM-1: -25.4; D2 ag-2: 5.1; D2 antagonist: 34.6*; D2 PAM-2: -0.5

Results for O=C(/C=C/c1cccc([N+](=O)[O-])c1)NCC1CCCO1 (stereo unspecified) ?
D2 ag-1: -1.2; D2 PAM-1: 1.3; D2 ag-2: -1.3; D2 antagonist: 60.4*; D2 PAM-2: -33.1
